Screens (PubChem BioAssay)
ADAM10 inh – ADAM10 inhibition, QFRET primary screen | O14672 | recombinant ADAM10, EDANS/DABCYL FRET peptide cleavage, 3 h | inhibition, % at 7 µM | 370,000 compounds, 0.62% hits;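 active = inhibition above a per-campaign cutoff equal to the mean of compounds falling between control-based bounds plus 3 SD, cut at about 20% in these data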
Target sequence (O14672 214-748 limits assumed): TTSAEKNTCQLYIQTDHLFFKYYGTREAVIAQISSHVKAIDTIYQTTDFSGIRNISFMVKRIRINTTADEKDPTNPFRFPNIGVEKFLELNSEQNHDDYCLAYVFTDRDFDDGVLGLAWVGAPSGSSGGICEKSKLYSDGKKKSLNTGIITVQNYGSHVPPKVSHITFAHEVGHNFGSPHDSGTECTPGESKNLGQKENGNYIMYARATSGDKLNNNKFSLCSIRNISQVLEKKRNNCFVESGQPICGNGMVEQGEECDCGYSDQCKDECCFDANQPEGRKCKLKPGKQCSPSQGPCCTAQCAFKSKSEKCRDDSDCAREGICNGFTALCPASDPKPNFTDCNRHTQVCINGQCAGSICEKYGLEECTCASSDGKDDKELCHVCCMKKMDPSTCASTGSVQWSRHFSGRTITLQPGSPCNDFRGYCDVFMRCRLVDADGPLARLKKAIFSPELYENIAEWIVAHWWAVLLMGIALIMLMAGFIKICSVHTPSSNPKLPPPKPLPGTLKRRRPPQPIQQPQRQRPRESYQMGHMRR
KLK7 zymogen act – activators of human kallikrein-7 zymogen | P49862 | purified proKLK7, EDANS-DABCYL substrate fluorescence; 100% is mature enzyme control, 0% vehicle | activation, % at 7 µM | 370,000 compounds, 0.9% hits | AID 652039;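 active = activation above the mean of all tested compounds plus 3 SD, computed per campaign excluding outliers beyond control limits, cut at about 13% in these data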
PLCg1 inh – blocks human PLC-gamma1 enzyme activity | 370,000 compounds, 0.84% hits | purified PLC-gamma1, fluorogenic substrate, fluorescence | P19174 | inhibition, % at 12.2 µM
ADAM17 inh – inhibitors of human ADAM17; recombinant ADAM17, EDANS/DABCYL FRET peptide cleavage; inhibition, % at 6.95 µM; 370,000 compounds, 0.83% hits; P78536;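 active = inhibition above the mean of compounds lying between control limits plus 3 SD, set per campaign, cut at about 8.5% in these data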
PLC-beta3 inh – blocks human PLC-beta3 enzyme activity; 370,000 compounds, 0.18% hits; inhibition, % at 12.2 µM; Purified PLC-beta3, fluorogenic substrate, fluorescence; Q01970; in the data active = inhibition above about 11%
ADAM10 counter – ADAM10 inhibition, counter-screen for ADAM17 exosite hits | recombinant ADAM10, EDANS/DABCYL FRET peptide cleavage, 3 h | shares compounds with ADAM17 inh | AID 743256 | 2,900 compounds, 47% hits | inhibition, % at 6.95 µM;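 active = mean inhibition over the triplicate runs exceeds the activity threshold set in the earlier primary screen, cut at about 20% in these data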
ADAM17 confirm – confirmation of inhibitors of human ADAM17. AID 743257. shares compounds with ADAM17 inh. inhibition, % at 6.95 µM. 2,900 compounds, 65% hits. recombinant ADAM17, EDANS/DABCYL QFRET peptide cleavage;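 active = mean inhibition across replicates above the hit cutoff set in the primary screen, cut at about 8.5% in these data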
PLCgamma1 ctr – PLC-gamma1 inhibition, counter-screen for PLC-beta3 hits. 3,300 compounds, 3.1% hits. shares compounds with PLCg1 inh. purified PLC-gamma1, fluorogenic substrate, fluorescence. inhibition, % at 12.3 µM. AID 743258
PLCb3 confirm – human PLC-beta3 inhibition, confirmation; shares compounds with PLCg1 inh; purified PLC-beta3, fluorogenic substrate fluorescence; inhibition, % at 12.3 µM; 3,300 compounds, 1% hits; AID 743261; in the data active = inhibition above about 11%
Numbers stand for hits; - = inactive; . = not tested or not shown. A selection: hits, their analogues and other compounds. The true share with any hit is near 2.9%. Cut-off read from the data, not from the text of the source, unless noted: active = inhibition above about 9.5%; inactive = the rest.

SMILES | ADAM10 inh | KLK7 zymogen act | PLCg1 inh | ADAM17 inh | PLC-beta3 inh | PLCgamma1 ctr | PLCb3 confirm | others
CCCCC(=O)N/N=C/c1c(O)n(C2CC2)c(=S)[nH]c1=O | - | - | 10 | - | - | - | -
CCC(=NCC1CCCO1)c1c(O)n(Cc2ccccc2)c(=O)[nH]c1=O (centres undefined) | - | - | - | - | 20 | - | 15
CCC(=NCC1CCCO1)c1c(O)n(-c2ccccc2)c(=O)[nH]c1=O (centres undefined) | - | - | - | - | - | . | .
CCCCn1c(O)c(C(CC)=NCCc2ccccc2)c(=O)[nH]c1=O | - | - | 9.9 | - | - | - | -
CCC(=NCc1ccco1)c1c(O)n(C)c(=O)n(C)c1=O | - | - | - | - | - | . | .
C=CCn1c(O)c(C(C)=NCCCN2CCOCC2)c(=O)[nH]c1=O | - | - | - | - | - | . | .
CCOC(=O)[C@]12Cc3cc(C)ccc3[C@H]1N(C)C(=O)c1cc(OC)ccc12 | - | - | - | - | - | . | .
COC(=O)c1c(C)n(Cc2ccc3c(c2)OCO3)c2ccc(O)cc12 | - | - | 11 | - | - | - | -
CCOP(=S)(OCC)Oc1nc(Cl)c(Cl)cc1Cl | - | - | - | - | - | . | .
CCOC(=O)[C@]12Cc3cc(OC)ccc3[C@H]1N(C(C)C)C(=O)c1cc(OC)ccc12 | - | - | - | - | - | . | .
CCCCCN1C(=O)c2cc(OC)ccc2[C@@]2(C(=O)OCC)Cc3cc(Cl)ccc3[C@@H]12 | - | - | - | - | - | . | .
CCOC(=O)[C@]12Cc3ccc4ccccc4c3[C@H]1N(Cc1ccccc1)C(=O)c1ccccc12 | - | - | 11 | - | - | - | -
O=C1C2CC=CCC2C(=O)N1SC(Cl)(Cl)Cl (centres undefined) | - | - | - | - | - | . | .
COC(=O)C1=C(c2ccc(OC(F)(F)F)cc2)C[C@@H]2CC[C@H]1N2C(=O)N1CCCC1 | - | - | 12 | - | - | - | -
CCCCN(Cc1ccccc1)C1CCN(CCc2ccccc2)CC1 | - | - | 13 | - | - | - | -
CC1(C)CC(=O)CC(C)(C)N1O | - | - | 11 | - | - | - | -
O=C(COc1ccccc1)N1CCN(Cc2c[nH]c3ccccc23)CC1 | - | - | 11 | - | - | - | -
Cc1cccc(OP(N)(N)=O)c1C | - | - | - | - | - | . | .
CN1CCN(CCC(C#N)(c2ccccc2)c2ccccc2)CC1 | - | - | 11 | - | 12 | - | -
CC(=NCCCN1CCOCC1)c1c(O)[nH]c(=O)[nH]c1=O | - | - | 15 | - | - | - | -
COC(=O)C1(C(=O)O)Cc2cc([N+](=O)[O-])ccc2N2CCCC21 (centres undefined) | - | - | - | - | - | . | .
COc1ccc(-c2ccc3c(c2)CN(CC(C)C)Cc2cnnn2-3)cc1 | - | - | - | - | - | . | .
CC1=C(O)C(=O)C=C2C1=CC=C1C2(C)CCC2(C)C3CC(C)(C(=O)O)CCC3(C)CCC12C (centres undefined) | - | - | - | - | - | . | .
CC1(C)CC(n2[nH]c(=O)c3c2NC(=O)CSC3c2ccccc2)CCO1 (centres undefined) | - | - | 17 | - | - | - | -
NC1=NC(=O)N2CC12 (centres undefined) | - | - | - | - | - | . | .
SMILES | ADAM10 inh | KLK7 zymogen act | PLCg1 inh | ADAM17 inh | PLC-beta3 inh | PLCgamma1 ctr | PLCb3 confirm | others
CC(=O)N(C)CC#CCN1CCC(O)CC1 | - | - | - | - | - | . | .
CSc1ccc(C(=O)C(C)(C)N2CCOCC2)cc1 | - | - | 11 | - | - | - | -
Cc1cc(C)n2nc(SC(C)C(=O)N3CCC4(CC3)OCCO4)nc2n1 (centres undefined) | - | - | 12 | - | - | - | -
CC(=NCc1ccco1)c1c(O)n(C)c(=O)n(C)c1=O | - | - | 10 | - | - | - | -
COc1ccc(-c2ccc3c(c2)CN(c2cccc(Cl)c2)Cc2cnnn2-3)cc1 | - | - | 13 | - | - | - | -
Cc1cccc(OCC(=O)N2CCN(Cc3ccncc3)CC2)c1 | - | - | 13 | 11 | - | - | - | ADAM10 counter=-;ADAM17 confirm=-
O=C(NC1CN2CCC1CC2)c1cc(-c2ccc(Cl)cc2)nc2ccccc12 (centres undefined) | - | - | - | - | - | . | .
Cc1cc(Cl)nc(N)n1 | - | - | 13 | - | - | - | -
CN1C(=O)C(c2ccccc2)C(=O)N(C)C1=O | - | - | - | - | - | . | .
CCOC(=O)[C@]12Cc3cc4ccccc4cc3[C@H]1N(Cc1ccccc1)C(=O)c1ccccc12 | - | - | - | - | - | . | .
CCCCCOc1ccc(C)cc1CN(CCCl)CCCl | - | - | - | - | - | . | .
O=C(NCC1=C(c2ccc3ccccc3c2)C[C@@H]2CC[C@H]1N2Cc1ccco1)c1ccc([N+](=O)[O-])cc1 | - | - | - | - | - | . | .
Cc1oc(-c2ccccc2Cl)nc1CN1C(=O)CN=C(c2ccccc2)c2ccccc21 | - | - | 9.6 | - | 11 | - | -
CC(=O)CC(=O)C1C(=O)N(C)C(=O)N(C)C1=O | - | - | 11 | - | - | - | -
CCCCn1c(O)c(/C(C)=N/NC(=O)Nc2ccccc2)c(=O)[nH]c1=O | - | - | - | - | - | . | .
C=C1[C@H]2CC[C@H]3[C@]4(C)C[C@H](O[C@@H]5OC(CO)[C@@H](OSOOO)[C@H](OS(=O)(=O)O)[C@H]5OC(=O)CC(C)C)C[C@@H](C(=O)O)[C@H]4CC[C@]3(C2)[C@H]1O (some centres undefined) | - | - | - | - | 12 | - | -
CCCCC(=O)N/N=C/c1c(O)n(CCCC)c(=S)[nH]c1=O | - | - | - | - | - | . | .
Cc1cccc(C)c1OP(N)(=O)Oc1c(C)cccc1C | - | - | 9.6 | - | - | - | -
Cc1cc(C(=O)OCC(=O)Nc2ccc(F)cc2F)c(C)n1C1CC1 | - | - | - | - | - | . | .
COc1ccccc1-n1c(CNCC2CCCO2)nc2ccccc2c1=O (centres undefined) | - | - | 13 | - | 11 | 9.6 | -
N#CC1c2ccccc2-n2nncc2CN1S(=O)(=O)c1ccc(Cl)cc1 (centres undefined) | - | - | - | - | - | . | .
Clc1ccc(C(Cl)(Cl)Cl)c(Cl)c1 | - | - | - | - | - | . | .
O=C1CN=C(c2ccccc2)c2ccccc2N1Cc1ccc(C(F)(F)F)cc1 | - | - | - | - | - | . | .
CN(C)CP(=O)(O)CN(C)C=O | - | - | - | - | 12 | - | -
